These results are taken from PubChem BioAssay AID1508621 (National Center for Advancing Translational Sciences (NCATS), 2021).

Results filed as inconclusive are left out. Where a call stands in place of a potency, no number is given. The source made the active and inactive calls. Calls follow the shape of the dose curve; as a rule, active = well fitted inhibition curve with a large enough effect; inconclusive = small, poorly fitted or top-dose-only effect; inactive = no such curve, though single readings can be large or run the other way.
Potency is read from the fitted curve at half-maximal effect.

The assay can be described thus: Confirmatory qHTS for Identification of Small Molecule Inhibitors of Huntingtin Promoter Activity. Also: nearly all actives have a fitted effect of over 65% in size. As to conditions: HEK293 HTT promoter firefly luciferase reporter, 24 h; series mostly up to 57.5 µM. An excerpt:
Assay Provider: Russell L. Margolis M.D.
Department Neurology, Johns Hopkins University School of Medicine, Baltimore, MD
Huntington's Disease (HD) is a neurodegenerative disorder caused by a CAG repeat expansion in exon 1 of huntingtin (HTT). While there are currently no disease-modifying treatments for HD, recent efforts have focused on development of nucleotide-based therapeutics to lower HTT expression. As an alternative to siRNA or oligonucleotide methods, we hypothesized that suppression of HTT expression might be accomplished by small molecules that either (1) directly decrease HTT expression by suppressing HTT promoter activity or (2) indirectly decrease HTT expression by increasing the promoter activity of HTT-AS, the gene antisense to HTT that appears to inhibit expression of HTT.
We developed and employed a high throughput screen for modifiers of HTT and HTT-AS promoter activity using luminescent reporter HEK293 cells; of the 52,041 compounds tested, we identified 898 replicable hits. We used a rigorous stepwise approach to assess compound toxicity and the capacity of the compounds to specifically lower huntingtin protein in 5 different cell lines, including HEK293 cells, HD lymphoblastoid cells, mouse primary neurons, HD iPSCs differentiated into cortical-like neurons, and HD hESCs. We found no compounds which were able to lower huntingtin without lowering cell viability in all assays, though the potential efficacy of a few compounds at non-toxic doses could not be excluded.
SEQUENCE No. (1, 2, 3, etc.); […] (e.g., Cells, Incubation, Reagent, etc.); VALUE and DESCRIPTION.
1; Reagent; 4 uL; 2,500 Hek293 luciferase reporter cells per wells
3; Compound; 23 nL; Control inhibitor / compound library
5; Reagent; 2.5 uL; Firefly Luc reagent; Dual-Glo Luciferase Reporter Assay System (Promega)
6; Time; 10 min; room temperature incubation
7; Detection; Luminescence; FLuc
NOTES (numbers refer to sequence above)
1; High-throughput screening, measuring luminescence from a Hek293 luciferase reporter, was performed in 1,536 well white-walled tissue-culture treated plates. 2,500 cells were plated in 4 uL of Opti-MEM per well using a Multidrop Combi Reagent Dispenser (ThermoFisher).
2; Assay plates were cultured for 24 hours.
3; Control inhibitor (PTC124; final concentration of 50 uM) and compound library (at final concentrations of 460 nM - 57.5 uM) were added to the assay plate using the Kalypsis Pintool Robotic System equipped with 1536 pinheads.
4; Cells were then incubated for 24 hours at 37C prior to luminescence measurements.
5; In all cases, luminescence was measured using the Dual-Glo Luciferase Reporter Assay System (Promega) following the manufacturer's instructions.
6; Room temperature incubation.
7; Luminescence signal was obtained using the PerkinElmer ViewLux plate reader. Results were normalized to vehicle control (0% activity) and zero RLU (-100% activity).
A general note: qHTS replaces the single test concentration by a dilution series.
With `CC(C)(O)C=CC(=O)[C@](C)(O)[C@H]1[C@H](O)C[C@]2(C)[C@@H]3CC=C4[C@@H](C=C(O)C(=O)C4(C)C)[C@]3(C)C(=O)C[C@@]12C`, the Potency was 0.757 µM (active). The same measure for `Cc1ccc(-n2c(/C=C/c3ccc(Br)s3)nc3ccccc3c2=O)cc1`: “inactive”; for `O=C(N[C@H]1CN2CCC1CC2)c1ccc(Cl)cc1`: “inactive”. Then `O=c1c2ccccc2nc(/C=C/c2cccc3ccccc23)n1-c1ccccc1Cl`, with “inactive”; and `CCN(CC)C(=O)N[C@@H]1C=C2c3cccc4[nH]cc(c34)C[C@@H]2N(C)C1`, with “inactive”; and `CCCCc1ccc(NC(=O)c2cccn(Cc3ccc(Cl)cc3)c2=O)cc1`, with “inactive”. `COc1ccc(-n2c(/C=C\c3ccccc3F)nc3ccccc3c2=O)cc1OC`: the Potency entry was “inactive”. Then `Nc1c(C(=O)Nc2ccc(Cl)c(C(F)(F)F)c2)sc2nc3c(cc12)N1CCC3CC1`, with 12 µM (active). `Cc1ccccc1Cn1cccc(C(=O)Nc2nc3ccccc3s2)c1=O`: the Potency was 12 µM (active). Then `CNC(=O)N1N=C(c2ccc(N)cc2)c2cc3c(cc2CC1C)OCO3` (stereo not drawn), with “inactive”; and `CC(C)N[C@@H]1CCn2c(=O)[nH]c3cccc(c32)[C@@H]1O`, with “inactive”; and `CCOc1ccc(NC(=O)c2cccn(Cc3cccc(Cl)c3)c2=O)cc1`, with “inactive”. As for `Cc1cccc(-n2c(/C=C\c3cccc(Br)c3)nc3ccccc3c2=O)c1`, the Potency entry is “inactive”.
